Some test systems named below: DU-145 prostate; K-562 leukemia; MALME-3M melanoma; MDA-MB-231 breast; RXF 393 renal; SF-268 CNS; SF-539 CNS; UACC-257 melanoma; M14 melanoma; HCT-15 colon; HT29 colon; SNB-75 CNS; SNB-19 CNS; U251 CNS; PC-3 prostate; SK-MEL-5 melanoma; UACC-62 melanoma; LOX IMVI melanoma; SK-MEL-28 melanoma.
Common to all, as to assay: NCI-60 one-dose screen, 48 h (100 = growth as untreated, 0 = no growth, -100 = all killed)
What all share (settings): 10 µM unless noted

This is part of a sample that, as a whole, favours compounds with a hit. Of some 83,000 tested, about 20% had one in any assay.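 How to read the values: 0–100, growth inhibition (40 = 60% inhibited); 0, no net growth; -100 to 0, cell death (-40 = 40% of starting cells died; -100 = all dead).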 A number with no mark means an inactive call. Active and inactive are the calls of the source. The calls were made as follows: active = growth percent below 10; inactive = the rest.

Regarding `Cc1ccc(/C=C/C(=N/N=C(N)N)c2ccccc2)cc1`, the growth is 2.48% (active) in the experiment on DU-145 prostate; 11.7% in the experiment on K-562 leukemia; 40% in the experiment on MALME-3M melanoma; 35.5% with MDA-MB-231 breast; -22.9% (active) in the experiment on RXF 393 renal; 36.7% with SF-268 CNS. For the same molecule, the growth was 3.64% (active) in the experiment on SF-539 CNS; 54.5% with UACC-257 melanoma; -24.4% (active) in the experiment on M14 melanoma; 27.6% in the experiment on HCT-15 colon; 4.56% (active) in the experiment with HT29 colon; -0.425% (active) with SNB-75 CNS. The growth in the experiment with SNB-19 CNS is 38.9%; in the experiment on U251 CNS, 13.4%; in the experiment on PC-3 prostate it was 19%; in the experiment with SK-MEL-5 melanoma, 11.3%; in the experiment on UACC-62 melanoma, 33.9%; in the experiment on LOX IMVI melanoma, 30.8%. For the same molecule, the growth in the experiment with SK-MEL-28 melanoma was 46.2%.
Consider `Oc1[nH]c2ccccc2c1/C=c1/ccc2c(c1)N=C(c1ccc(C(F)(F)F)cc1)N=2`, for which the growth in the experiment with DU-145 prostate is 63.1%; in the experiment with K-562 leukemia it was 14.6%; in the experiment with MALME-3M melanoma, 74.2%; with MDA-MB-231 breast, 46.6%; with RXF 393 renal, -37.2% (active); with SF-268 CNS it was 68.7%. Besides, the growth with SF-539 CNS was 67.4%; in the experiment with UACC-257 melanoma, 67.4%; in the experiment with M14 melanoma it was 44.6%; with HCT-15 colon, 44.5%; in the experiment with HT29 colon it was 37.9%; in the experiment with SNB-75 CNS it was 48.7%. For the same molecule, the growth was 61.6% in the experiment on SNB-19 CNS; 32.5% in the experiment on U251 CNS; 32.5% in the experiment on PC-3 prostate; 69.9% in the experiment with SK-MEL-5 melanoma; 47.2% in the experiment on UACC-62 melanoma; 43.4% in the experiment with LOX IMVI melanoma. In the experiment with SK-MEL-28 melanoma, the growth is 52.8%.
For `Oc1[nH]c2ccc(Cl)cc2c1/C=c1/ccc2c(c1)N=C(c1ccc(F)cc1)N=2`, the growth with DU-145 prostate was 86.3%; in the experiment on K-562 leukemia, 16.4%; in the experiment on MALME-3M melanoma it was -3.95% (active); in the experiment with MDA-MB-231 breast it was 63.1%; in the experiment on RXF 393 renal, 63.4%; in the experiment with SF-268 CNS it was 77.2%. Also, the growth with SF-539 CNS was 92.2%; in the experiment with UACC-257 melanoma it was 70.1%; in the experiment on M14 melanoma, 30.4%; in the experiment on HCT-15 colon it was 19.3%; in the experiment on HT29 colon, 62.4%; with SNB-75 CNS it was 55.6%. For the same molecule, the growth is 69% in the experiment on SNB-19 CNS; 72% with U251 CNS; 48.5% in the experiment on PC-3 prostate; 59.3% in the experiment with SK-MEL-5 melanoma; 69% with UACC-62 melanoma; 46.1% in the experiment with LOX IMVI melanoma. In the experiment on SK-MEL-28 melanoma, the growth was 53.7%.
Regarding `CCc1oc2ccccc2c1C(=O)c1cc(I)c(O)c(I)c1`, the growth in the experiment on DU-145 prostate was 77.8%; with K-562 leukemia, 25%; in the experiment with MALME-3M melanoma, 53%; in the experiment on MDA-MB-231 breast it was 54.7%; in the experiment with RXF 393 renal it was 45.3%; with SF-268 CNS, 53.1%. Moreover, the growth with SF-539 CNS was 44%; in the experiment with UACC-257 melanoma, 70.7%; with M14 melanoma, 16.2%; in the experiment with HCT-15 colon, 33.2%; in the experiment on HT29 colon, 98.5%; in the experiment with SNB-75 CNS it was 31.9%. For the same molecule, the growth in the experiment with SNB-19 CNS is 54.2%; in the experiment with U251 CNS it was 29.1%; in the experiment with PC-3 prostate, 74.9%; with SK-MEL-5 melanoma, 32.2%; in the experiment on UACC-62 melanoma, 45.6%; in the experiment on LOX IMVI melanoma it was 51.4%. Further, the growth in the experiment on SK-MEL-28 melanoma was 62.4%.
As to `C/C(=N\NC(=S)Nc1ccccc1)c1ccccn1`, the growth was 57.5% in the experiment on DU-145 prostate; 23.6% in the experiment with K-562 leukemia; 31.3% in the experiment on MALME-3M melanoma; 30.8% with MDA-MB-231 breast; 12.2% with RXF 393 renal; 43.3% in the experiment on SF-268 CNS. Further, the growth was 19.6% in the experiment on SF-539 CNS; 17.6% in the experiment on UACC-257 melanoma; 24.1% in the experiment on M14 melanoma; 28.1% in the experiment on HCT-15 colon; 34.4% with HT29 colon; 79.9% with SNB-75 CNS. Besides, the growth was 43.5% in the experiment with SNB-19 CNS; 32.1% in the experiment on U251 CNS; 31.6% in the experiment on PC-3 prostate; 16.5% in the experiment on SK-MEL-5 melanoma; 16.4% with UACC-62 melanoma; 37.3% in the experiment with LOX IMVI melanoma. Further, the growth in the experiment with SK-MEL-28 melanoma is 59.8%.
`O=[N+]([O-])c1cccc([I+]c2ccccc2)c1`: the growth in the experiment with DU-145 prostate was 58.5%; in the experiment with K-562 leukemia it was 27.3%; with MALME-3M melanoma, 49.4%; in the experiment on MDA-MB-231 breast it was 83.2%; with RXF 393 renal, 72.4%; in the experiment on SF-268 CNS, 50.1%. Also, the growth in the experiment on SF-539 CNS is 65.6%; in the experiment with UACC-257 melanoma it was 80.1%; in the experiment with M14 melanoma, 56.6%; in the experiment with HCT-15 colon, 52.5%; in the experiment with HT29 colon, 27.3%; in the experiment on SNB-75 CNS, 46.9%. The growth was 71.3% in the experiment with SNB-19 CNS; 52.1% with U251 CNS; 59.1% with PC-3 prostate; -2.62% (active) in the experiment with SK-MEL-5 melanoma; 52.2% in the experiment on UACC-62 melanoma; 36.2% with LOX IMVI melanoma. Further, in the experiment with SK-MEL-28 melanoma, the growth is 61.5%.
Turning to `COc1ccc(-c2nnc(SCC(=O)Nc3ccc(C(=O)/C=C/c4ccc(Cl)cc4)cc3)n2-c2ccccc2)cc1`, the growth with DU-145 prostate was 101%; in the experiment with K-562 leukemia, 96.7%; in the experiment with MALME-3M melanoma, 112%; in the experiment with MDA-MB-231 breast, 79.6%; with RXF 393 renal, 106%; with SF-268 CNS, 91%. In addition, the growth is 101% with SF-539 CNS; 115% with UACC-257 melanoma; 85.9% with M14 melanoma; 94.7% in the experiment on HCT-15 colon; 99.2% in the experiment with HT29 colon; 86.5% in the experiment on SNB-75 CNS. The growth in the experiment with SNB-19 CNS is 99.6%; with U251 CNS, 85.8%; in the experiment with PC-3 prostate, 87.9%; with SK-MEL-5 melanoma, 92.1%; in the experiment with UACC-62 melanoma it was 83.7%; in the experiment on LOX IMVI melanoma it was 103%. For the same molecule, the growth in the experiment with SK-MEL-28 melanoma was 101%.
In the case of `CC1=NC(c2ccc(Cl)cc2)C2=C(N1)/C(=C/c1ccc(Cl)cc1)CCC2` (configuration not stated), the growth is 105% in the experiment with DU-145 prostate; 76.6% in the experiment with K-562 leukemia; 96.4% with MALME-3M melanoma; 107% with MDA-MB-231 breast; 90.8% in the experiment on RXF 393 renal; 99.3% in the experiment with SF-268 CNS. Also, the growth with SF-539 CNS was 103%; with UACC-257 melanoma it was 93.7%; in the experiment with M14 melanoma, 65.3%; in the experiment on HCT-15 colon, 79.8%; with HT29 colon it was 54.4%; in the experiment with SNB-75 CNS, 86.6%. Also, the growth in the experiment with SNB-19 CNS was 102%; with U251 CNS, 66%; in the experiment with PC-3 prostate, 89.1%; with SK-MEL-5 melanoma, 84.9%; in the experiment with UACC-62 melanoma, 83.3%; with LOX IMVI melanoma, 36.8%. Also, the growth in the experiment on SK-MEL-28 melanoma was 93.9%.

The values are drawn from PubChem BioAssay (NCI).
